# Laboratory results from the supplement of paper PMC12532568.
# Structures can show the parent of a compound that is named as a salt.
# System: Danio rerio larvae Tg(actc1b:ZsGreen-LC3), 3 dpf
# Test: LC3 puncta relative area vs vehicle, with NH4Cl (autophagic flux) (log2 fold change); higher = more autophagy
# Conditions: 10 µM; treatment time 16 h; NH4Cl: + 100 mM, 4 h
# Protocol: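 Transgenic Tg(actc1b:ZsGreen-map1lc3) zebrafish larvae (2 dpf) were treated for 16 h with Tocris library compounds at 10 µM (n = 12 larvae per compound). Skeletal-muscle LC3 puncta area relative to body area was measured by high-content confocal imaging before and after 4 h of 100 mM NH4Cl (autophagic flux), normalised to vehicle (DMSO), and reported as log2 fold change.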
row,Compound,LC3 puncta (log2)
1,CCCC[C@@H](C=O)NC(=O)[C@H](CC(C)C)NC(=O)OCc1ccccc1 [Calpeptin],1.29
2,O=C(O)C1=CCNCC1 [Isoguvacine hydrochloride],0.468
3,O=[N+]([O-])c1cc2nc(O)c(O)nc2cc1[N+](=O)[O-],0.11
4,N[C@H](C(=O)O)c1cc(O)cc(O)c1,0.736
5,O=C(O)c1cc(=O)c2ccccc2[nH]1 [Kynurenic acid],-0.156
6,O=[N+]([O-])c1cccc2cn[nH]c12 [7-Nitroindazole],0.507
7,"Cc1ccc(OCC(O)C(C)NC(C)C)c2c1CCC2 (stereo not given) [ICI 118,551 hydrochloride]",0.592
8,NC(N)=Nc1ccc(Cl)cc1 [4-Chlorophenylguanidine hydrochloride],0.148
9,Nc1cc(N2CCCCC2)nc(N)[n+]1[O-] [Minoxidil],0.501
10,O=C1CC2(CCCC2)CC(=O)N1CCCCNCC1COc2ccccc2O1 (stereo not given),-0.368
11,CCN(CC)CCOc1ccc(Cc2ccccc2)cc1 [DPPE fumarate],0.857
12,O=C(OCCN1CCCCC1)c1c[nH]c2ccccc12,0.6
13,COc1cc(N)c(Cl)cc1C(=O)OCCCN1CCCCC1,0.449
14,CCOC(=O)C1=C[C@]2(CC)CCCN3CCc4c(n1c1ccccc41)[C@@H]32 [Vinpocetine],1
15,CC(C)CC(NC(=O)OCC1c2ccccc2-c2ccccc21)C(=O)O (stereo not given),0.569
16,O=[N+]([O-])c1cccc2c(Br)[nH]nc12 [3-Bromo-7-nitroindazole],0.697
17,NC(=O)OCC(COC(N)=O)c1ccccc1 [Felbamate],-0.777
18,CC(C)[N+]1(C)[C@@H]2CC[C@H]1C[C@@H](OC(=O)C(CO)c1ccccc1)C2 (stereo not given in full) [Ipratropium bromide],0.284
19,CCc1nc(N)nc(N)c1-c1ccc(Cl)cc1 [Pyrimethamine],0.578
20,CN1CCC(=C2c3ccccc3CC(=O)c3sccc32)CC1 [Ketotifen fumarate],0.874

row,Compound,LC3 puncta (log2)
1,CCOC(=O)C1=C(C)NC(C)=C(C(=O)OC)C1c1cccc([N+](=O)[O-])c1 (stereo not given) [Nitrendipine],0.513
2,COc1ccc2[nH]c(I)c(CCNC(C)=O)c2c1 [2-Iodomelatonin],0.706
3,S=C(S)N1CCCC1 [Pyrrolidinedithiocarbamate ammonium],0.71
4,O=C(OCCN1CCOCC1)C1(c2ccccc2)CCCCC1 [PRE-084 hydrochloride],0.339
5,O=C(O)c1cc(O)c2ccc(Cl)cc2n1 [7-Chlorokynurenic acid],0.316
6,COCCOC(=O)C1=C(C)NC(C)=C(C(=O)OC(C)C)C1c1cccc([N+](=O)[O-])c1 (stereo not given) [Nimodipine],0.885
7,CCN(CC)CCOC(=O)C1(c2ccc([N+](=O)[O-])cc2)CCCC1 [Nitrocaramiphen hydrochloride],0.825
8,CCCCCCN(CCCCCC)C(=O)Cc1c(-c2ccc(Cl)cc2)[nH]c2ccc(Cl)cc12,0.58
9,CC[C@@H]1C(=O)OC[C@@H]1Cc1cncn1C [Pilocarpine hydrochloride],0.652
10,CC(C)NC[C@@H](O)COc1cccc2ccccc12 [(R)-(+)-Propranolol hydrochloride],-0.318
11,NC(=O)c1cccc(N)c1 [3-Aminobenzamide],0.645
12,CC(C)(C)NC[C@H](O)COc1nsnc1N1CCOCC1 [(S)-Timolol maleate],0.785
13,CN(C)CCCCSC(=N)N,0.383
14,c1ccc(CN(CC2=NCCN2)c2ccccc2)cc1 [Antazoline hydrochloride],0.684
15,Fc1ccc(C(c2ccc(F)cc2)N2CCN(C/C=C/c3ccccc3)CC2)cc1 [Flunarizine dihydrochloride],0.536
16,CCCCOc1cc(CC2CNC(=O)N2)ccc1OC (stereo not given),0.0673
17,Cc1ccc(/C(=C\CN2CCCC2)c2ccccn2)cc1 [trans-Triprolidine hydrochloride],-0.196
18,O=C(O)CC/C=C\C[C@H]1CO[C@@H](c2ccccc2Cl)O[C@H]1c1ccccc1O,-0.012
19,O=C1c2ccccc2CCC1CNCCc1ccc(O)cc1 (stereo not given) [HEAT hydrochloride],0.616
20,c1ccc2sc(N3CCN(Cc4ccc5c(c4)OCO5)CC3)nc2c1 [2-[1-(4-Piperonyl)piperazinyl]benzothiazole],0.593
